# From PubChem BioAssay AID1159580 (chemical genetic matrix, 2015)
# In all, about 5,500 compounds went through this assay and about 2,000 (36%) were called active. Inconclusive results (about 18%) are left out. The list shows a part of the results. Values without a mark were called inactive. No stated cut-off is given here; in the data, active means normalized growth mostly below about 0.91 (no sharp cut-off); inconclusive means no clear call, values can overlap the other calls; inactive means mostly above about 0.92.
# Assay: chemical genetic growth profiling, strain panel (AID 1159580);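 further: tested at 20 µM; growth read once vehicle control cultures reached saturation at 30 °C; 1 = growth at the plate median or of vehicle wells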
# Settings: S. cerevisiae deletion strains, growth OD
structure (smiles),measurement,setting,value
CC(C)(O)C1C2OC(=O)C1C1(O)CC3OC34C(=O)OC2C14C (stereo not drawn) (tested in a mixture with another compound),normalized growth,"locus YAL040C, strain CLN3, stronger effect = lower value",0.454 (active)
same,normalized growth,"locus YCL061C, strain MRC1 (second series), stronger effect = lower value",1.01
same,normalized growth,"locus YDR363W, strain ESC2, stronger effect = lower value",0.969
same,normalized growth,"locus YMR307W, strain GAS1, stronger effect = lower value",0.983
same,normalized growth,"locus YNL175C, strain NOP13, stronger effect = lower value",0.537 (active)
same,normalized growth,"locus YNL197C, strain WHI3, stronger effect = lower value",1
same,normalized growth,"locus YNL224C, strain SQS1, stronger effect = lower value",1
same,normalized growth,"locus YOR083W, strain WHI5 (second series), stronger effect = lower value",0.502 (active)
